Assay outcomes from PubChem BioAssay.
TDP1 cell CPT: growth inhibition of DT40 Tdp1-/-;hTDP1 cells with camptothecin (screen for TDP1 inhibitors); chicken DT40 Tdp1-/-;hTDP1 cells + 20 nM CPT, ATP luminescence, 48 h; 420,000 compounds, 12% hits; Potency, µM (highest dose often 46.2 µM), usual class: inhibitors; AID 686979; also: nearly all actives have a fitted effect of over 55% in size
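Cell growth measured by CellTiter-Glo luminescence after a minimum 48 h, 37 C compound exposure with 20 nM CPT in Tdp1-knockout DT40 cells stably expressing hTDP1, seeded 400/well; qHTS titration format.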
TDP1 cell noCPT: qHTS for Inhibitors of human tyrosyl-DNA phosphodiesterase 1 (TDP1): qHTS in cells in absence of CPT. DT40 Tdp1-/- hTDP1 cells, no CPT, ATP luminescence, 48 h. Potency, µM (highest dose often 46.2 µM), most hits filed as inhibitors. 420,000 compounds, 15% hits; also: nearly all actives have a fitted effect of over 55% in size
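A cellular qHTS used chicken DT40 cells lacking endogenous Tdp1 but carrying stably transfected human TDP1. Compounds were applied without camptothecin, and cell growth kinetics were judged by ATP-dependent luminescence after ≥48 hr.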
IL-1B inflam inh: inflammasome signaling inhibition, IL-1 beta readout | THP-1 LPS/ATP IL-1B secretion, AlphaLISA, 16 h; hits give low values | 360,000 compounds, 4.7% hits | AID 743279 | activity change, % at 57.5 µM; in the data active = activity change below about -50%; inconclusive = mostly about -30% to -49%
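Secreted IL-1B measured by AlphaLISA bead assay after 16 h compound exposure of THP-1 cells; compounds (final up to 57.5 uM) added 1 h before LPS (250 ng/mL) and ATP (1.25 mM) stimulation; lower signal means less secretion.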
Giardia kill: kills Giardia lamblia; Giardia lamblia trophozoite viability; activity change, % at 7.66 µM, hits read low; 340,000 compounds, 0.15% hits; AID 540267; in the data active = activity change below about -80%; inconclusive = between about -30% and that limit;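 also: parasites exposed to compound for two days anaerobically before the ATP read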
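Trophozoites 100 cells/well + cpd; 48 hrs, 37 deg C, anaerobic. ATPLite 1-Step added, 15-30 min RT, luminescence read (ATP-based viability).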
ELG1 DNA repair: blocks ELG1-dependent DNA repair in HEK293T cells | 330,000 compounds, 2.3% hits | HEK293T ELG1-luciferase reporter, luminescence, 16 h; DNA damage induced by 5-fluorouridine | Potency, µM (doses to about 46.1 µM), hits mostly inhibitors; also: nearly all actives have a fitted effect of over 55% in size
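HEK293T cells expressing luciferase-tagged ELG1 (2,000/well) received 5-Fluorouridine plus compound or DMSO for 16 hr at 37 °C. Luciferase was read by ONE-Glo luminescence after 30 min at room temperature.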
TDP1 block: TDP1 (human) enzyme inhibition | Q9NUW8 | recombinant TDP1, AlphaScreen DNA substrate cleavage | Potency, µM (top dose mostly 130 µM), actives largely listed as inhibitors | 350,000 compounds, 0.28% hits; also: nearly all actives have a fitted effect of over 40% in size
Target sequence (Q9NUW8 whole entry, looked up): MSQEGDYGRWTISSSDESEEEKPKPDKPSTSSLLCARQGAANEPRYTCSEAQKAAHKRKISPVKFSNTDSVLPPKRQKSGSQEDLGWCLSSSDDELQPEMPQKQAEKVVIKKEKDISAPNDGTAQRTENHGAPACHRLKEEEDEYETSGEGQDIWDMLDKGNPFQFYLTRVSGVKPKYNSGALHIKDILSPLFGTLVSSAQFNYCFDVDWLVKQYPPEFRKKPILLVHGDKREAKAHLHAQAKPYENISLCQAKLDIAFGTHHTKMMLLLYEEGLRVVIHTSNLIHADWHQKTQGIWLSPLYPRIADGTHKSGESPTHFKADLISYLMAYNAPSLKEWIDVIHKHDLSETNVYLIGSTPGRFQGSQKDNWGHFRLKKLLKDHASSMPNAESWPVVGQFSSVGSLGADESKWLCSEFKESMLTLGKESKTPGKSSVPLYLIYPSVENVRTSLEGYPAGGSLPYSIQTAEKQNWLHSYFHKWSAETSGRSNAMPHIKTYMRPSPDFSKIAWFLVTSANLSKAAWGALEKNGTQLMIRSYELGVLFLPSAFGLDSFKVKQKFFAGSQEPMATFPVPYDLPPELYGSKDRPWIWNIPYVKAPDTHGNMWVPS
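Recombinant human Tdp1 (E. coli-expressed, 1 nM final) preincubated with compounds 15 min at room temperature, then 5'-biotin/3'-phosphotyrosine-FITC DNA substrate (15 nM final) added for 5 min. AlphaScreen beads (10 ug/ml final) added 10 min; cleavage lowers signal.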
Numbers stand for hits; . = inactive; ? = inconclusive; / = not tested or not shown. Compounds with a hit are over-represented: about 19% of the library has one in this group of screens. Unless noted, calls follow the shape of the dose curve; as a rule, active = well fitted curve in the direction sought with a large enough effect; inconclusive = small, poorly fitted or top-dose-only effect, or another doubt; inactive = no such curve, though single readings can be large; an effect the other way counts as inactive or inconclusive.

SMILES	TDP1 cell CPT	TDP1 cell noCPT	IL-1B inflam inh	Giardia kill	ELG1 DNA repair	TDP1 block
O=C(/C=C\c1ccco1)Nc1nc(-c2ccccc2)cs1	.	.	.	.	?	.
CCOC(=O)c1c(C2CC2)csc1NC(=O)COC(=O)c1cc(OC)c(OC)cc1[N+](=O)[O-]	?	21µM	.	.	13µM	.
O=C(Nc1ccc(OC(F)(F)F)cc1)C1CCCN(C(=O)c2ccc(Cl)cc2)C1 (stereo not given)	16.4µM	11.6µM	.	.	?	.
Cc1ccc(-n2sc3ccccc3c2=O)cc1S(=O)(=O)N1CCCCC1	2.3µM	2.9µM	-106	.	.	.
Cc1ccc([C@H]2C[C@H](n3cc(-c4ccc(F)cc4)nn3)[C@@H](O)CN2CC2CCCCC2)cc1	?	?	.	/	/	/
O=C(NCc1nnnn1-c1ccc(F)cc1)c1ccc2c(c1)OCO2	.	.	.	/	/	/
COc1ccc(C(C(=O)NCc2ccccc2)N(C(=O)c2snc(C(N)=O)c2N)c2ccccc2OC)cc1OC (stereo not given)	?	?	.	.	.	/
Cc1nn(C)cc1CN(C)C(=O)c1cc(-c2ccccc2)nc2ccc(Br)cc12	16µM	15µM	.	.	?	.
COC(=O)CCCC(=O)N1CCCC(N(C)CCc2ccccc2)C1 (stereo not given)	.	.	.	.	.	/
O=C1CCN(CCc2ccccc2)CCN1[C@H](COc1ccccc1)Cc1ccccc1	29.1µM	11.2µM	?	.	.	/
COc1ccc(OC)c(CN2CCN(C(=O)c3cccc(S(=O)(=O)Nc4ccc(C)cc4)c3)CC2)c1	26µM	?	-53	.	?	.
CCn1c(=NC(=O)CSC(C)=O)sc2cc(F)ccc21	?	18.4µM	.	.	/	.
CCOC(=O)C1=C(C(=O)OCC)N(CC2CCCCC2)CCC1=O	.	.	.	.	/	/
CN(C(=O)CN(c1ccccc1)S(=O)(=O)c1ccc(F)cc1)C1CCS(=O)(=O)C1 (stereo not given)	.	.	.	.	?	.
COc1ccc(NS(=O)(=O)c2ccc(-n3cnnn3)cc2)cc1OC	16.4µM	9.2µM	.	.	.	.
CCOC(=O)c1sc2ncnc(N3CCN(c4ccc(OC)cc4)CC3)c2c1C	?	?	.	.	?	.
CCc1ccccc1NC(=O)COc1ccc2c(=O)c(Oc3cc(C)ccc3C)coc2c1	18µM	23µM	.	.	?	.
O=[S+]1([O-])N=C(Oc2cccnc2)c2ccccc21	/	/	/	/	/	.
Nc1c(N2CCCCC2)c2ccccc2oc1=O	.	.	.	.	.	.
NC(=S)N1OC[C@@H]2COc3ccc4ccccc4c3[C@@H]21	18µM	18µM	-93	.	12µM	.
CC(Sc1nc2ccccc2c(=O)n1C)C(=O)NC1CCCCC1C (stereo not given)	4.1µM	2.3µM	.	.	.	.
COc1ccc2[nH]cc(CCNc3nc(-c4ccc(N(C)C)cc4)nc4ccccc34)c2c1	15µM	23µM	/	/	/	/
Clc1ccc(N2CCN(c3cnc4ccccc4n3)CC2)cc1	23.1µM	?	.	.	?	.
Cc1ccc(S(=O)(=O)N(Cc2ccccc2)c2ccccc2C(=O)NCc2ccco2)cc1	?	?	-94.5	.	?	.
CCOC(=O)c1c(C)c(C(=O)N2CCN(c3ccc(F)cc3)CC2)c(C)n1C	?	?	.	.	.	.
SMILES	TDP1 cell CPT	TDP1 cell noCPT	IL-1B inflam inh	Giardia kill	ELG1 DNA repair	TDP1 block
COc1ccc2cc3cc(C(=O)N4CCN(c5ccccn5)CC4)oc3nc2c1	?	18µM	.	.	.	.
CCOC(=O)C(=O)N(C)c1c(CC)nc2c(OCc3ccccc3OC)cccn12	.	?	.	/	/	/
COC(=O)c1ccc(OCC(O)CN2C(=O)c3ccccc3C2=O)cc1 (stereo not given)	.	.	.	.	.	/
CC(C)C(=O)Nc1nnc(SCc2cc(=O)n3ccccc3n2)s1	?	.	/	/	/	.
COc1ccc(C(=O)NC2CCCc3ccccc32)cc1S(=O)(=O)N1CCOCC1 (stereo not given)	.	?	.	.	.	.
COC(=O)Cn1c(=NC(=O)c2cc(-c3cccs3)nc3ccccc23)sc2cc(S(N)(=O)=O)ccc21	?	9.2µM	.	.	9.2µM	.
COC(=O)N/N=C\c1c(C)[nH]n(-c2ccccc2)c1=O	.	.	.	.	.	.
CCc1ccc(/C=C2\SC(=S)N(CCCC(=O)Nc3ccccn3)C2=O)cc1	?	?	.	.	.	.
Cc1ccc(S(=O)(=O)N2CCN(C(=O)CNC(=O)c3ccc(Cl)cc3)CC2)cc1	.	.	.	.	.	.
CCOc1ccc(NC(=O)CN(C)C(=O)c2cc(C)nc3ccccc23)cc1OCC	.	?	.	.	?	.
CCCc1cc(=O)oc2cc(OCC(=O)NCCc3c[nH]c4ccccc34)ccc12	23µM	16µM	.	.	.	/
COc1cccc(C(=O)Oc2ccccc2/C=C\C(=O)c2cc3ccccc3o2)c1	6.51µM	4.61µM	-94.7	.	?	.
Cc1ccc(Nc2cc(C)nc(-c3ccccc3)n2)cc1	?	.	-98.3	.	?	/
CCN(CC)C(=O)[C@H]1CC(CC(=O)NCc2cccc(C(F)(F)F)c2)C(=O)N2CCc3c([nH]c4ccccc34)[C@]12C (stereo not given in full)	14.6µM	20.6µM	?	.	.	.
CC(CCc1ccccc1)NC(=O)C1CCN(C(=O)c2sccc2-n2cccc2)CC1 (stereo not given)	?	21µM	.	.	?	.
Cc1nc(NC(=O)/C=C/c2ccccc2)sc1C(=O)Nc1ccc(Cl)cc1	?	?	.	.	.	.
CN(CCOc1ccc(Cl)cc1)C(=O)c1cccc(S(=O)(=O)N2CCN(Cc3ccccc3)CC2)c1	15µM	21µM	?	.	/	/
CCOc1ccccc1NC(=O)c1sc2nc3n(c(=O)c2c1C)CCCCC3	.	.	/	/	/	.
CC(=O)Oc1ccc(N2C(=O)c3cccc4c([N+](=O)[O-])ccc(c34)C2=O)cc1	3.66µM	5.8µM	?	.	18.3µM	/
CCc1cc2c(NCc3ccco3)ncnc2s1	18µM	13µM	.	.	.	.
COC(=O)c1cc(OC)c(OC)cc1NC(=O)c1ccc2c(c1)CCN2S(=O)(=O)c1ccccc1	.	.	/	/	/	.
O=C(NNS(=O)(=O)c1ccccc1[N+](=O)[O-])c1cc2ccccc2cc1O	.	.	.	.	.	.
CCOc1ccc(NC(=O)Cn2cnc3c(oc4ccccc43)c2=O)cc1	.	.	/	/	/	.
CCCCNc1c(-c2cccc(-c3cc(C(C)=O)cs3)c2)nc2ccc(C)cn12	16.4µM	13µM	-103.0	?	?	.
CC(C)(C)C(=O)CNCC(=O)C(C)(C)C	.	.	.	.	.	.
O=S(=O)(c1cccc(F)c1)N1CCN(S(=O)(=O)c2ccc3c(c2)OCCO3)CC1	/	/	/	/	/	.
